Screening data deposited in PubChem BioAssay by several laboratories.
Mtb FBA inh: Mtb FBA enzyme inhibitors, primary screen, biochemical, fluorescence, strain H37Rv. purified M. tuberculosis FBA, fluorescence read-out. Fructose-bisphosphate aldolase (Mycobacterium tuberculosis (strain ATCC 25618 / H37Rv)), …. inhibition, % at 1 µM. AID 588726, 2011. 360,000 compounds, 2.3% hits; in the data active means inhibition above about 27%
Target sequence (P9WQA3 whole entry, looked up): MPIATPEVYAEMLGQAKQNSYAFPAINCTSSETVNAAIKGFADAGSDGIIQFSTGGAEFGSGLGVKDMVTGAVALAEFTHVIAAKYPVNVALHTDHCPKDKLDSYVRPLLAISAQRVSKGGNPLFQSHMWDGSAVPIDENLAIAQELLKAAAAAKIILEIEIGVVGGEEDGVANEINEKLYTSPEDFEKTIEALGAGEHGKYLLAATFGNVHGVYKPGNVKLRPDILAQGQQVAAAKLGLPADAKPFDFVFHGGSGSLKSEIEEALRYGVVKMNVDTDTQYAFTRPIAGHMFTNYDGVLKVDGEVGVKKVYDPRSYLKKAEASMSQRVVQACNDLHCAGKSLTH
GDH-TPI counter: GDH-TPI coupling enzyme inhibitors, primary screen, artefact control for M. tuberculosis FBA inhibitor project, biochemical, absorbance, full deck | GDH-TPI coupled enzyme counterscreen, NADH absorbance | inhibition, % at 4.8 µM | 360,000 compounds, 1.2% hits | AID 588335, 2011
CCHF vOTU inh-1: CCHFV vOTU protease inhibitors, primary screen, biochemical, Pep-AMC substrate, fluorescence; Crimean-Congo hemorrhagic fever virus L polyprotein viral ovarian tumor (vOTU) protease …; inhibition, % at 11.5 µM; 370,000 compounds, 0.55% hits; AID 651958, 2012
Vc quorum ag: inducers of Vibrio cholerae quorum light production without autoinducers, primary screen, BH1578 luxS cqsA deficient, single point. V. cholerae BH1578 lux reporter, luminescence, 6 h. activation, % at 18.7 µM. 350,000 compounds, 0.16% hits. AID 588436, 2011; in the data active means activation mostly above about 9.7%, no sharp cut-off
CCHF vOTU inh-2: CCHFV vOTU protease inhibitors, confirmation, biochemical, Pep-AMC substrate, fluorescence; shares compounds with CCHF vOTU inh-1; Recombinant CCHFV vOTU; inhibition, % at 11.5 µM; 1,900 compounds, 17% hits
Numbers stand for hits; i = inactive; nt = no result shown. Most compounds without a hit are left out; they make up all but 3.9% or so of the library. Unless noted, no stated cut-off is given here; in the data, active means inhibition above about 30%; inactive means the rest.

SMILES	Mtb FBA inh	GDH-TPI counter	CCHF vOTU inh-1	Vc quorum ag	CCHF vOTU inh-2
Cc1ccc(C(=O)N2CCN(C3c4cccc5cccc(c45)C3NS(=O)(=O)c3ccccc3)CC2)cc1 (stereo not given)	i	i	i	nt	nt
COc1ccccc1-c1cc(C(=O)N2CCCc3ccccc32)no1	i	i	i	i	nt
Cc1cccc(C)c1NC(=O)C1(C)CSCC(=O)N1CCOc1ccccc1 (stereo not given)	nt	nt	31	nt	i
Cc1cc2c(=Cc3ccc(N(C)C)cc3)c3ccccc3n2[n+]1C	i	i	34	i	i
NC(=S)NN=Cc1nccc2c(N)cccc12	i	i	64.2	i	i
O=C(NCc1ccncc1)C1Cc2c(-c3ccccc3Oc3ccccc3)ccnc2O1 (stereo not given)	i	i	32.2	i	i
CN1OC[C@@H]2CN(C(=O)c3ccc([N+](=O)[O-])cc3)[C@H](c3ccccc3Br)C[C@@H]21	nt	nt	39	nt	i
CN=C(Nc1ccc(Cl)cc1)c1ccc(C(F)(F)F)cc1	i	i	36	i	i
COc1ccc(Nc2nc3ccccc3n2C)cc1	i	i	i	i	nt
CCC(=O)Nc1cccc(-c2cc3ccccc3oc2=O)c1	i	i	i	i	nt
NC(=O)C1C(=O)c2ccccc2C1(C[N+](=O)[O-])c1ccccc1 (stereo not given)	i	i	46	i	i
CCOC(=O)N1CCC(NC(=O)c2cc(-c3ccc(OC)cc3)nc3ccccc23)CC1	i	i	i	i	nt
CCc1c(C)c(C#N)c2nc3ccccc3n2c1NCC1CCCO1 (stereo not given)	i	i	i	nt	nt
CCCCc1nc(C(N)=O)c2[nH]c(=O)n(-c3ccc(OC)c(OC)c3)c2n1	i	i	nt	i	nt
O=C(NCc1ccc(Cl)c(Cl)c1)c1cc(C2CCCCN2C(=O)C2CCCCC2)on1 (stereo not given)	i	i	31	i	i
COc1cc(C(N)=O)ccc1OCc1ccccc1	i	i	30	i	i
Nc1cccc(/C=C/C(=O)O)c1	i	i	i	i	nt
C=CCCC(=O)N1C[C@H]2CON(C)[C@H]2C[C@H]1c1ccccc1Br	i	i	i	i	nt
COc1ccc(S(=O)(=O)n2nc(OC(=O)c3ccc(C)cc3)cc2N)cc1	i	i	34.8	i	i
CC1CC1C(=O)N1CCN(S(=O)(=O)c2cc(C(F)(F)F)cc(C(F)(F)F)c2)CC1 (stereo not given)	i	i	30.1	i	i
COc1ccccc1CCn1cnc(-c2ccccc2F)c1CC(C)C	nt	nt	45.2	nt	i
O=C(CCN1C(=O)/C(=C\C=C\c2ccccc2)SC1=S)Nc1cccc(C(=O)O)c1	i	i	33.2	nt	i
Cc1cc(=O)oc2ccc(OC(C)C(=O)O)cc12 (stereo not given)	i	i	i	i	nt
O=C(O)CC1S/C(=N/N=C/c2ccc([N+](=O)[O-])cc2)N(c2ccc(O)cc2)C1=O (stereo not given)	i	i	i	i	nt
Cc1ccc(NC2=C(N3CCCCC3)C(=O)c3ccccc3C2=O)cc1	i	i	96	i	85
SMILES	Mtb FBA inh	GDH-TPI counter	CCHF vOTU inh-1	Vc quorum ag	CCHF vOTU inh-2
CCOC(=O)c1ccc(S(=O)(=O)N2CCC(C(=O)Nc3nnc(C)o3)CC2)cc1	i	i	i	i	nt
O=C(c1ccc2c3n(nc2c1)-c1ccccc1CO3)N1CCCCC1	i	i	i	i	nt
Nc1[nH]c(C(=O)c2ccccc2)c(-c2ccc(C(F)(F)F)cc2)c1C(=O)NCc1ccc(Cl)cc1Cl	nt	nt	i	nt	nt
O=C1NCCCC2c3cc(O)c4ccccc4c3OC12N1CCCCC1 (stereo not given)	nt	nt	92.4	nt	i
COc1cccc2sc(Nc3nnc(-c4ccccc4Cl)o3)nc12	i	i	i	i	nt
Cc1c(Cl)cnc(NC(=O)COC(=O)c2ccc([N+](=O)[O-])s2)c1Cl	i	i	74.0	i	73.8
CCOc1ncccc1C(=O)OC(C)C(=O)Nc1ccc(Cl)cn1 (stereo not given)	i	i	i	i	nt
O=C(Cc1nc2ccccc2[nH]c1=O)c1ccccc1	i	i	i	i	nt
N#C/C(=C(/O)c1ccc(Cl)c([N+](=O)[O-])c1)c1nc2ccccc2[nH]1	i	i	i	i	nt
COC1=C(Nc2ccc(C)cc2)C(=O)c2ccccc2C1=O	i	i	55	i	i
CC(C)C(N)c1csc(Nc2ccc(C(=O)c3ccccc3)cc2)n1 (stereo not given)	i	i	36.9	i	i
C=Cc1cnc([N+](=O)[O-])n1C	i	i	30	i	i
